Test results published in PubChem BioAssay (NCI).
About 79,000 compounds went through this panel and 15% of them were active in at least one assay; those are over-represented in the sample as a whole. A number with no mark means an inactive call. Activity calls are given as the source filed them. Rule as the data show it: active = growth inhibition above about 70%; inactive = the rest.

Assays:
[1] = NCI Yeast Anticancer Drug Screen. Data for the rad50 strain (AID 155);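 also: 0% = growth of vehicle-only cultures of the same strain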; conditions: S. cerevisiae rad50 strain growth inhibition, stronger effect = higher value
Summary of the method: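 Relative growth inhibition (compound vs vehicle) was measured in yeast with a defined repair-gene alteration.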

[2] = NCI Yeast Anticancer Drug Screen. Data for the mec2-1 strain (AID 157); conditions: S. cerevisiae mec2-1 strain, stronger effect = higher value
Summary of the method: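 Vehicle-treated cultures served as reference for growth inhibition of compound-exposed mec2-1 yeast.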

[3] = NCI Yeast Anticancer Drug Screen. Data for the sgs1 mgt1 strain (AID 161);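 also: 0% = growth of cultures given vehicle only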; conditions: S. cerevisiae sgs1 mgt1 strain, stronger effect = higher value
Summary of the method: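 Test agents were incubated with a DNA-repair-mutant yeast strain. Growth was then read and compared against vehicle-treated controls.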

[4] = NCI Yeast Anticancer Drug Screen. Data for the cln2 rad14 strain (AID 165);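 also: 0% = growth equal to vehicle treated cultures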; conditions: S. cerevisiae cln2 rad14 strain, stronger effect = higher value
Summary of the method: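 Each compound was tested on cln2 rad14 yeast. Inhibition of growth was calculated against vehicle-exposed controls.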

[5] = NCI Yeast Anticancer Drug Screen. Data for the bub3 strain (AID 167); conditions: S. cerevisiae bub3 mutant strain, stronger effect = higher value
Summary of the method: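 Screening used yeast with an engineered genetic alteration affecting cell cycle control. Compound-exposed cultures were compared with vehicle cultures, and reduced growth was taken as inhibition.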

[6] = NCI Yeast Anticancer Drug Screen. Data for the mlh1 rad18 strain (AID 175); conditions: S. cerevisiae mlh1 rad18 strain growth inhibition, stronger effect = higher value
Summary of the method: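 Vehicle-treated cultures served as the reference for growth inhibition in a yeast strain carrying DNA damage repair alterations exposed to each compound.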

[7] = at 5.0 µM (retest, dose inferred, filed as 0.5)
[8] = at 50.0 µM (retest, dose inferred, filed as 5.0)

Compound	growth inhibition [1, 7]	growth inhibition [1, 8]	growth inhibition ([1]; at 50.0 µM)	growth inhibition [2, 7]	growth inhibition [2, 8]	growth inhibition ([2]; at 50.0 µM)	growth inhibition [3, 7]	growth inhibition [3, 8]	growth inhibition ([3]; at 50.0 µM)	growth inhibition [4, 7]	growth inhibition [4, 8]	growth inhibition ([4]; at 50.0 µM)	growth inhibition [5, 7]	growth inhibition [5, 8]	growth inhibition ([5]; at 50.0 µM)	growth inhibition [6, 7]	growth inhibition [6, 8]	growth inhibition ([6]; at 50.0 µM)
CCN1C(C)N1P(=S)(OC1CC(C)(C)N(O)C(C)(C)C1)OC1CC(C)(C)N(O)C(C)(C)C1 (configuration not stated)	-2%	3%	45.9%	-6%	6%	91.3% (active)	-3%	1%	32.2%	-3%	4%	90.3% (active)	-5%	5%	98.1% (active)	-5%	12%	14.6%
C#CC(O)(CC)CC	-4%	10%	69.1%	0%	-4%	13.4%	-3%	-2%	77.1% (active)	-6%	-5%	3.5%	-1%	2%	38.8%	-1%	9%	73.5% (active)
O=[N+]([O-])c1ccc([N+](=O)[O-])c2nsnc12	98% (active)	97% (active)	99.5% (active)	90% (active)	98% (active)	99.5% (active)	48%	99% (active)	99.3% (active)	77% (active)	98% (active)	99.3% (active)	98% (active)	98% (active)	99.2% (active)	79% (active)	97% (active)	99% (active)
C[N+](C)(C)CC1CCCC(C[N+](C)(C)C)C1O (configuration not stated)	2%	65%	92.3% (active)	-3%	46%	43.4%	0%	81% (active)	76% (active)	-5%	39%	6.5%	-4%	70% (active)	67.7%	0%	80% (active)	95.2% (active)
CC1(Br)Cc2ccccc2C1=O (configuration not stated)	3%	43%	-2.2%	4%	33%	37.2%	2%	31%	42.3%	1%	16%	-35%	-2%	36%	70% (active)	4%	34%	20.4%
COc1ccc(C[C@H]2NC[C@H](O)[C@H]2OC(C)=O)cc1	34%	99% (active)	92.5% (active)	29%	99% (active)	93.8% (active)	27%	99% (active)	92.3% (active)	43%	99% (active)	89.9% (active)	27%	99% (active)	92.2% (active)	51%	98% (active)	91% (active)
[Cl][Pt+2][Cl].[NH-]c1ccc([N+](=O)[O-])cc1[NH-]	40%	73% (active)	63.8%	27%	62%	75.7% (active)	100% (active)	94% (active)	75.5% (active)	99% (active)	94% (active)	54.6%	100% (active)	95% (active)	68.3%	58%	79% (active)	70.5% (active)
[Pt].c1ccc([PH+](c2ccccc2)c2ccccc2)cc1.c1ccc([PH+](c2ccccc2)c2ccccc2)cc1.c1ccc([PH+](c2ccccc2)c2ccccc2)cc1.c1ccc([PH+](c2ccccc2)c2ccccc2)cc1	31%	62%	68.5%	27%	61%	42.7%	40%	82% (active)	62.3%	49%	55%	64%	42%	54%	62.5%	27%	86% (active)	41.5%
CC(=O)O[C@H]1CCC2[C@@H]3CCC4Nc5oncc5C[C@]4(C)C3CC[C@@]21C (some centres not stated)	-6%	81% (active)	51%	4%	75% (active)	8.35%	-3%	53%	16.6%	-10%	73% (active)	70% (active)	-17%	68%	17.9%	12%	91% (active)	84.5% (active)
CC/C=C/c1cc2c(cc1O)CCC1C2CC[C@@]2(C)C1CC[C@@H]2O (some centres not stated)	-16%	98% (active)	78% (active)	-15%	98% (active)	81.7% (active)	-23%	97% (active)	88.6% (active)	-24%	98% (active)	88.7% (active)	-23%	98% (active)	88.5% (active)	-16%	98% (active)	90.5% (active)
C[CH2][Sn]([O][Sn]([Cl])([CH2]C)[c]1ccccc1)[c]1ccccc1 (configuration not stated)	10%	97% (active)	81.5% (active)	18%	98% (active)	73.2% (active)	-9%	96% (active)	80.9% (active)	28%	96% (active)	81.9% (active)	9%	97% (active)	78.1% (active)	17%	98% (active)	87% (active)
C=NCC#N	8%	8%	-12.9%	-1%	2%	-1.3%	4%	8%	25%	11%	6%	67.3%	4%	-2%	5.25%	3%	3%	26.9%
COC(=O)C1=C(C(=O)OC)C2(C)OC1c1ccccc12 (configuration not stated)	-5%	96% (active)	98.2% (active)	4%	95% (active)	98.1% (active)	4%	96% (active)	98% (active)	0%	92% (active)	93.6% (active)	7%	98% (active)	97% (active)	14%	95% (active)	98.3% (active)
Clc1cc[c]([Tl][c]2ccc(Cl)cc2)cc1	94% (active)	98% (active)	22.9%	97% (active)	100% (active)	11.2%	90% (active)	99% (active)	82.8% (active)	92% (active)	97% (active)	94.3% (active)	95% (active)	98% (active)	89.7% (active)	94% (active)	98% (active)	-1.3%
CCC1(O)C(=O)OCc2c1cc1n(c2=O)Cc2cc3cc(C)ccc3nc2-1 (configuration not stated)	94% (active)	83% (active)	82.2% (active)	36%	64%	83.9% (active)	31%	-19%	47.1%	17%	-4%	18.9%	-1%	-25%	18.8%	36%	61%	64.7%
O=C1C(C(Nc2ccccc2)c2ccccc2)=C([O-])c2ccccc21.O=C1C(C(Nc2ccccc2)c2ccccc2)=C([O-])c2ccccc21.[Co+2] (configuration not stated)	66%	61%	73.7% (active)	42%	62%	55.6%	42%	51%	73% (active)	41%	40%	35%	56%	54%	77.4% (active)	45%	64%	65.5%
COC(C)(C)[CH]([Hg][Cl])n1ccccc1=O (configuration not stated)	99% (active)	99% (active)	99.3% (active)	99% (active)	100% (active)	99.4% (active)	99% (active)	99% (active)	99.3% (active)	98% (active)	99% (active)	99.2% (active)	99% (active)	99% (active)	99.1% (active)	98% (active)	98% (active)	99.3% (active)
CCCCCc1cc(OC(=O)CCCN(CC)CC)c2c(c1)OC(C)(C)[C@@H]1CCC(C)=C[C@@H]21	79% (active)	97% (active)	87% (active)	30%	98% (active)	91% (active)	63%	99% (active)	89.7% (active)	49%	98% (active)	90% (active)	27%	99% (active)	87.8% (active)	74% (active)	97% (active)	91.7% (active)
O=[N+]([O-])c1ccc(C2C3CC4C(OOC42)C3I)cc1 (configuration not stated)	0%	20%	23.5%	0%	9%	18.1%	-4%	12%	32.8%	-1%	-7%	-27.4%	28%	98% (active)	97.2% (active)	0%	27%	31.4%
